Data on 39 compounds can be found in the supplement of paper PMC3484114.

The structures appear in SMILES notation. ± gives the standard deviation.

In the test the test system is OVCAR-3-derived ovarian cancer stem-like cells (spheroids). Nature of the test: cell growth relative to untreated control; higher = more growth (less inhibition). Conditions: 2.29 µM; 96 h. A digest of the protocol:
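OVCAR-3 spheroid-derived stem-like cells were trypsin-dissociated, seeded at 50,000 cells/mL in stem cell medium in ultra-low attachment 96-well plates and preincubated 24 h. Compounds were then added at 2.29 uM for 96 h at 37°C, 5% CO2, in 4 replicate wells. Viability was read as TOX8 resazurin fluorescence (ex 560/em 590 nm) after 4 h. Percent growth was calculated relative to untreated wells after blank subtraction and Grubbs outlier removal.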
With `O=C1Cc2c([nH]c3ccc(Br)cc23)-c2ccccc2N1`, the cell growth was 109 ± 9.9%.
For `CC(=O)NC1C(OCc2ccccc2)OC(CO)C(O)C1OC(C)C(=O)NC(C(=O)NC(CCC(=O)NCCCCNc1c2ccccc2nc2cccc([N+](=O)[O-])c12)C(N)=O)C(C)C` (centres undefined), the cell growth was determined as 105 ± 21%.
`CN(Cc1cnc2nc(N)nc(N)c2n1)c1ccc(C(=O)NC(CCC(=O)O)C(=O)O)c2ccccc12` (centres undefined) registered a cell growth of 84.7 ± 30%.
The result for `COc1ccc2nc3cc([N+](=O)[O-])ccc3c(NNc3ccccc3)c2c1` reads 76.2 ± 22%; that for `CC1=CC(=O)c2ccccc2C1=O`, 89.6 ± 9.4%.
For the compound `CC(=O)/C(=C\c1cccc([N+](=O)[O-])c1)C(=O)Nc1ccccc1C`, the cell growth was 81.8 ± 22%.
In turn, `CN(NC1=NCCO1)c1ccc2ccccc2c1` displayed a cell growth of 117 ± 18%.
`COc1ccc2c(c1[N+](=O)[O-])CC[C@@H]1[C@@H]2CC[C@]2(C)C(=O)CC[C@@H]12`: the cell growth amounted to 152 ± 33%.
The value for `Cc1nc(N)nc(N)c1-c1ccc(Cl)c(Cl)c1` was 102 ± 13%; that for `CC1(O)C=CC(=O)C=C1` was 116 ± 12%; that for `O=C(Nc1ccc2c(c1)oc(=O)c1ccccc12)C(Cl)Cl` was 10.2 ± 2.1%.
The value for `CO[C@H](C(=O)[C@@H](O)[C@@H](C)O)[C@@H]1Cc2cc3cc(O[C@H]4C[C@@H](O[C@H]5C[C@@H](O)[C@H](O)[C@@H](C)O5)[C@H](O)[C@@H](C)O4)c(C)c(O)c3c(O)c2C(=O)[C@H]1O[C@H]1C[C@@H](O[C@H]2C[C@@H](O[C@H]3C[C@](C)(O)[C@H](O)[C@@H](C)O3)[C@@H](O)[C@@H](C)O2)[C@H](O)[C@@H](C)O1` was 10.8 ± 3.6%.
Take `CC(C)=CC1C(C(=O)O)C1(C)C` (centres undefined): the cell growth was 103 ± 37%.
The compound `CCN(CC)c1ccc2cc3ccc(=[N+](CC)CC)cc-3oc2c1` showed a cell growth of 45.5 ± 10%.
The result for `COc1ccc(NC(=O)CC(=O)N2N=C(C)C(N=Nc3ccc(S(=O)(=O)c4ccc(N=NC5C(=O)N(C(=O)CC(=O)Nc6ccc(OC)cc6)N=C5C)cc4)cc3)C2=O)cc1` (centres undefined) reads 105 ± 30%; that for `COc1cc(/C=C(\OC(C)=O)c2ccc3c(c2)OCO3)cc(OC)c1OC`, 162 ± 58%.
The result for `COC(=O)[C@@H]1[C@H](O)[C@H](C)[C@H](O)[C@H](C)/C=C\C=C(/C)C(=O)Nc2c(C)c(OC(C)=O)c3c(c2O)C(=O)C(C)=C2OCOC(=C23)/C(C)=C/[C@@](C)(O)[C@H](O)[C@@H](C)[C@H]1OC(C)=O` reads 110 ± 22%.
The result for `N#CC(=S)Nc1ccc(F)cc1` reads 104 ± 19%; that for `Nc1ccc2cc3ccc(N)cc3nc2c1`, 25.8 ± 6.4%; that for `O=c1oc2ccccc2cc1-c1ccc([N+](=O)[O-])cc1`, 38.6 ± 7.1%.
`CCCCCCCCCc1c(Cl)nc(Cl)nc1Cl` came in with a cell growth of 113 ± 24%.
The result for `Cc1ccc(NC(=O)/C=C/c2ccccc2)c(C)c1` reads 77.2 ± 16%; that for `O=C(O)CC(NC(=O)CP(=O)(O)O)C(=O)O` (centres undefined), 106 ± 16%.
The value for `Cc1cc(O)c(/C=N/C(N)=S)c(=O)o1` was 92.5 ± 14%; that for `COc1ccc(C(=O)/C(Br)=C\C(=O)O)cc1` was 75.5 ± 16%; that for `Cc1c2c(cc3c1[nH]c1ccccc13)C=NCC2` was 227 ± 75%.
Compound `CN1C(c2ccccc2)CC(=NO)CC1c1ccccc1` (centres undefined) displayed a cell growth of 99.7 ± 13%.
The value for `COc1cc(O)c(Cc2ccccc2O)c(O)c1C(=O)CCc1ccccc1` was 86.8 ± 30%; that for `Oc1cc2c3c(c1)c1cc4c(cc1c[n+]3CC2)OCO4` was 97.7 ± 13%; that for `CN(CO)c1nc(N(C)CO)nc(N(C)CO)n1` was 83.5 ± 18%.
In turn, `O=C1NC(c2cccc3ccccc23)Nc2ccc(Cl)cc21` (centres undefined) yielded a cell growth of 99.5 ± 9.1%.
The result for `CCCCCCC1CC(=O)C1(Cl)Cl` (centres undefined) reads 104 ± 16%.
The result for `NCCSSCc1ccccc1CSSCCN` reads 109 ± 25%; that for `Cc1ccc2ccc3ccc(C)nc3c2n1`, 18.5 ± 10%.
The value for `COC(=O)C1CCC(=O)N1C(c1ccc(OC)cc1)c1cc(OC)c(OC)c(OC)c1` (centres undefined) was 18.5 ± 9.1%.
Regarding `O=C1c2ccccc2C(=O)C1C(c1ccc([N+](=O)[O-])cc1)C1C(=O)c2ccccc2C1=O`, the cell growth was found to be 83.3 ± 24%.
The result for `COc1ccccc1[S+]([O-])Nc1ccccc1` (centres undefined) reads 117 ± 25%; that for `CN(C)CCCCN1CCc2c(n(C)c3ccccc23)C1=O`, 101 ± 13%.
`OCC1OC(n2cnc3c(SCc4ccccc4)ncnc32)C(O)C1O` (centres undefined) showed a cell growth of 118 ± 33%.
